HIF act: HIF pathway transcriptional activators, primary screen, cell-based, U2OS HRE-luciferase, luminescence. activation, % at 7.5 µM (by protocol). 300,000 compounds, 0.32% hits. U2OS HRE-luciferase reporter; normalized: DMSO 0%, desferrioxamine 100%;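 active = mean activation of at least 10% of the iron chelator positive control signal, with at least half of replicates also reaching 10%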
CFTR F508del cor: F508del CFTR correction, initial screen, CFBE line, single point | CFBE cells, YFP halide quenching; stimulated with forskolin plus potentiator P3; % fluorescence drop versus neutral controls | activity (quench increase), % at 7.58 µM | 350,000 compounds, 0.36% hits | AID 720511, 2013;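 active = mean added fluorescence quench of at least 8% versus neutral control, with both replicates also reaching 8%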;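 also: cells transiently co-express mutant CFTR-F508del with the halide-sensitive YFP; corrector assay measuring rescue of mutant channel to the surface after 24 h compound exposure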
Jurkat NFkB inh: inhibitors of induced NF-kB luciferase reporter, primary screen, TCR NF-kB activation inhibitor project, cell-based, luminescence, uHTS; 330,000 compounds, 0.53% hits; Jurkat, PMA/ionomycin-induced NF-kB luciferase reporter; inhibition, % at 4 µM; AID 435003, 2010; in the data active = inhibition above about 50%
697 NFkB inh: inhibitors of PMA/ionomycin-induced NF-kB reporter, 697 cells, primary screen, B-cell NF-kB inhibitor project, cell-based, luminescence, uHTS. AID 435022, 2010. inhibition, % at 4 µM. 697 B-cell NF-kB luciferase reporter, 16 h. 330,000 compounds, 0.33% hits; in the data active = inhibition above about 35%
Of the large screens only hits and unclear results are named; the others gave an inactive call. Sampled rows, rich in hits. Any-hit rate of the full collection: about 0.93%.

CC(=O)c1ccc(N2CCN(S(=O)(=O)c3ccc(-c4cc(C)no4)s3)CC2)cc1	none
CCc1ccc(C=C2SC(=S)N(CCCC(=O)Nc3ccc(C(=O)O)cc3)C2=O)cc1	none (no result: HIF act, Jurkat NFkB inh, 697 NFkB inh)
CN1C(=O)c2cc(NC(=O)C3CC3)ccc2OC[C@@H]2O[C@H](CC(=O)NCc3cccc(F)c3)CC[C@@H]21	none (no result: HIF act, Jurkat NFkB inh, 697 NFkB inh)
CCn1c(SCC(=O)Nc2nncs2)nnc1-c1ccco1	HIF act 33.9
COC(=O)c1ccc(NC(=O)C(=O)c2c[nH]c3ccccc23)cc1	none
COc1ccccc1N1CCN(/N=C/C=C\c2ccco2)CC1	none (no result: CFTR F508del cor)
NS(=O)(=O)c1ccc(Cl)c(S(N)(=O)=O)c1	CFTR F508del cor 10.5 (no result: HIF act, Jurkat NFkB inh, 697 NFkB inh)
C[C@@H]1CCCCO[C@H](CN(C)S(C)(=O)=O)[C@@H](C)CN([C@@H](C)CO)C(=O)c2cc(NC(=O)Nc3ccc4c(c3)OCO4)ccc2O1	none (no result: HIF act, Jurkat NFkB inh, 697 NFkB inh)
Cc1ccc(-c2nn(-c3ccccc3)cc2C(=O)N2CCN(c3ccccn3)CC2)cc1	CFTR F508del cor 15.2
[O-]/C(=C(\C(=S)Nc1cccc2ccccc12)[n+]1ccccc1)c1cccs1	HIF act 54.6
COc1cc(/C=N/Nc2nc(C)cc(C)n2)ccc1OC(=O)c1ccco1	none (no result: CFTR F508del cor)
Cc1cccc(S(=O)(=O)NC[C@@H]2CC[C@H]3NC[C@H]3O2)c1	none (no result: HIF act, Jurkat NFkB inh, 697 NFkB inh)
C[C@@H]1CN([C@H](C)CO)S(=O)(=O)c2ccc(-c3ccc(C(=O)N(C)C)cc3)cc2O[C@H]1CN(C)C(=O)Nc1ccccc1F	none (no result: HIF act, Jurkat NFkB inh, 697 NFkB inh)
C=CCN(CC=C)C(=S)Nc1ccc(OC)c(OC)c1	CFTR F508del cor 13.2
Cc1cccc(N2CCN(c3ccc(N4C(=O)CCCC4=O)cc3[N+](=O)[O-])CC2)c1C	none (no result: CFTR F508del cor)
Cc1ccc2nc(-c3ccc(N)cc3)sc2c1	none
COc1ccccc1N1CCN(/N=C/C=C\c2ccccc2[N+](=O)[O-])CC1	CFTR F508del cor 15.2
Oc1cccc2cc(Nc3ccccc3)cnc12	CFTR F508del cor 10.0 (no result: HIF act, Jurkat NFkB inh, 697 NFkB inh)
Cc1nn2cc(-c3cccc(Cl)c3)cnc2c1Br	CFTR F508del cor 9.5
COC(=O)C1=C(C)N(C)C(=O)NC1c1cc(Cl)c(O)c(OC)c1 (stereo not drawn)	HIF act 691.9
COc1ccc(Cl)cc1NC(=O)CN(C)CC(=O)Nc1cc(OC)c(OC)c(OC)c1	CFTR F508del cor 12.6
Cc1noc(C(=O)Nc2sc3c(c2C#N)CCC3)c1Cl	HIF act 14.3
Cc1ccc(NC(=O)COc2ccc(Br)cc2CO)cc1S(=O)(=O)N1CCOCC1	CFTR F508del cor 8.6 (no result: HIF act)
C/C=C/c1cnc2c(c1)C(=O)N([C@@H](C)CO)C[C@@H](C)[C@@H](CN(C)Cc1ccccc1)O2	none (no result: HIF act, Jurkat NFkB inh, 697 NFkB inh)
COC(=O)c1sc2nc(C)cc(C)c2c1N	none
Cc1ccc(S(=O)(=O)Nc2ccc3c(c2)C(=O)N([C@@H](C)CO)C[C@@H](C)[C@@H](CN(C)C(=O)NC2CCCCC2)O3)cc1	none (no result: HIF act, Jurkat NFkB inh, 697 NFkB inh)
O=C1CC(c2ccccc2F)c2cc3c(cc2N1)CCC3 (stereo not drawn)	none (no result: CFTR F508del cor)
Cc1cccc(N2CCN(c3ccc(N4C(=O)CCCC4=O)cc3[N+](=O)[O-])CC2C)c1 (stereo not drawn)	HIF act 78.8 (no result: CFTR F508del cor)
O=C(C[C@H]1CC[C@@H](NC(=O)Nc2ccc(F)cc2)[C@@H](CO)O1)NCc1ccccn1	none (no result: HIF act, Jurkat NFkB inh, 697 NFkB inh)
CO[C@@H]1CN(C)C(=O)c2ccc(NC(=O)C3CC3)cc2OC[C@@H](C)N(CC2CCOCC2)C[C@@H]1C	none (no result: HIF act, Jurkat NFkB inh, 697 NFkB inh)
CCCCNC(=O)c1onc(CSc2ccccc2C)c1C(=O)O	CFTR F508del cor 8.3
CC1=C(C(=O)OC(C)C)C(c2coc3ccccc3c2=O)C2=C(CCCC2=O)N1 (stereo not drawn)	none (no result: HIF act, CFTR F508del cor)
COc1ccc2c(c1)C(=O)CC(c1ccc3c(c1)OCCO3)O2 (stereo not drawn)	CFTR F508del cor 11.7
O=C(NCC[C@@H]1CC[C@@H](NS(=O)(=O)Cc2ccccc2)[C@H](CO)O1)C1CCC1	none (no result: HIF act, Jurkat NFkB inh, 697 NFkB inh)
CC(=O)c1cccc(NS(=O)(=O)c2ccc(-c3cc(C)no3)s2)c1	HIF act 44.2
O=C(COc1ccc2ccccc2c1Br)N1CCCCC1	none (no result: CFTR F508del cor)
CCOC(=O)c1sc(NC(=S)NC(=O)C2CC2)cc1C	HIF act 72.1
N#CCC(=O)N/N=C/c1cn(Cc2cccc3ccccc23)c2ccccc12	CFTR F508del cor 11.0
C=CCn1c(N2CCCCCC2)nc2c1c(=O)[nH]c(=O)n2C	HIF act 29.7 (no result: CFTR F508del cor)
O=C(C[C@@H]1C[C@@H]2c3cc(NC(=O)C4CCOCC4)ccc3O[C@@H]2[C@@H](CO)O1)NCC1CC1	none (no result: HIF act, Jurkat NFkB inh, 697 NFkB inh)
CCC(=O)N1CC2(C1)CN(C(=O)Cc1ccccc1)[C@@H](CO)c1c2c2ccc(OC)cc2n1C	none (no result: HIF act, Jurkat NFkB inh, 697 NFkB inh)
CCOC(=O)[C@@H]1[C@@H]2C=C[C@]3(O2)[C@H](C(=O)NCc2ccccc2)N(CCCCCCO)C(=O)[C@@H]13	CFTR F508del cor 10.5 (no result: HIF act, Jurkat NFkB inh, 697 NFkB inh)
O=[N+]([O-])c1ccc(O)c(/C=N/Nc2nn[nH]n2)c1	none
Oc1c(N=Nc2ccccn2)ccc2ccccc12	HIF act 33.6 (no result: CFTR F508del cor)
CC(=O)N1CCN(C(=O)c2cccc(S(=O)(=O)N3c4ccccc4CC3C)c2)CC1 (stereo not drawn)	none (no result: HIF act)
COc1ccc2c(c1OC)OCC2C (stereo not drawn)	CFTR F508del cor 8.1 (no result: HIF act, Jurkat NFkB inh, 697 NFkB inh)
O=C(CCN1C(=O)/C(=C/c2ccccc2Cl)SC1=S)Nc1ccccc1C(=O)O	none
CCCN(C)C[C@H]1Oc2ncc(-c3ccccc3)cc2C(=O)N([C@@H](C)CO)C[C@H]1C	none (no result: HIF act, Jurkat NFkB inh, 697 NFkB inh)
Fc1cccc(Nc2ncnc3sccc23)c1	none
c1ccc(-c2noc(-c3ccccc3-c3ccccc3)n2)cc1	none (no result: CFTR F508del cor)
C[C@@H](NC(=O)C[C@@H]1C=C[C@@H](NC(=O)C2CCC2)[C@@H](CO)O1)c1ccccc1	none (no result: HIF act, Jurkat NFkB inh, 697 NFkB inh)
CC(Oc1ccc2ccc(=O)oc2c1)C(=O)NCCN1CCOCC1 (stereo not drawn)	HIF act 60.5
CCC(=O)N1[C@H](CO)[C@@H](c2ccc(-c3ccc(C#N)cc3)cc2)C12CN(C(C)=O)C2	none (no result: HIF act, Jurkat NFkB inh, 697 NFkB inh)
Cc1ccc(C(=O)Nc2ccnc(-c3cccnc3)n2)cc1	none
COc1ccccc1-c1cc(C(F)(F)F)nc(S(=O)(=O)CCCC(=O)N2CCOCC2)n1	HIF act 15.3 (no result: CFTR F508del cor)
COc1ccc(NC(=S)N2CCN(C(=O)c3ccccc3)CC2)cc1	HIF act 57.7
Cc1ccc(NC(=O)c2cc(CC(C)C)nc3ccccc23)cc1	none
c1ccc(-c2nnc3sc(-c4cc5ccccc5o4)nn23)cc1	HIF act 17.2 (no result: CFTR F508del cor)
O=S(=O)(c1ccc(F)cc1)N1CC[C@@H]2[C@@H](CO)Nc3ccc(Br)cc3[C@@H]21	none (no result: HIF act, Jurkat NFkB inh, 697 NFkB inh)
COc1ccccc1NC(=O)/C(N=Nc1ccc(C)c(S(=O)(=O)Nc2ccccc2Cl)c1)=C(\C)O	none (no result: HIF act)
Nc1ccc(S(N)(=O)=O)cc1N	none
Cc1ccc(Nc2nc(-c3cccnc3)nc3ccccc23)cc1	CFTR F508del cor 11.9
CCC(C)NCC(=O)Nc1ccc(-c2nc3cc(NC(=O)CNC(C)CC)ccc3o2)cc1 (stereo not drawn)	none (no result: HIF act, CFTR F508del cor)
CC(C)c1nnc(NC(=O)CCC(=O)NC2CC2)s1	HIF act 17.9
COc1ccccc1NS(=O)(=O)c1cc(N=N/C(C(=O)Nc2ccc(Cl)cc2)=C(/C)O)ccc1C	CFTR F508del cor 11.5 (no result: HIF act)

Screens (PubChem)
